Measurements from PubChem BioAssay (Tox21).
A number with no mark means an inactive call. Results filed as inconclusive are left out. Where a call stands in place of a potency, no number is given. The source made the active and inactive calls. Unless noted, the call rests on the fitted dose curve; in most records, active means well fitted curve in the direction sought with a large enough effect in the repeat runs; inconclusive means weak or mixed curves; inactive means no such curve, though single readings can be large; an effect the other way counts as inactive or inconclusive.

How the values were obtained:
[1] = biological target: Nuclear receptor subfamily 1 group I member 3 (Homo sapiens) (UniProt Q14994); assay: qHTS assay to identify small molecule antagonists of the constitutive androstane receptor (CAR) signaling pathway (AID 1224838);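 further: HepG2 cells stably expressing hCAR with CYP2B6 luciferase reporter stimulated by CITCO; nearly all actives have a fitted effect of over 40% in size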
Method in brief: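 Antagonist mode used CITCO at a final 50 nM to activate CAR in human hepatoma HepG2 cells carrying stable hCAR and a 2.2 kb CYP2B6 promoter-luciferase construct. Compounds were tested at 15 concentrations over 24 h, with luminescence as the end point.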

[2] = qHTS assay to identify small molecule antagonists of the estrogen related receptor signaling pathway with the pleiotropic PPARgamma coactivator (PGC) from Tox21 10K library - cell viability counter screen (AID 1224840; active means well fitted cell-killing curve with a large enough effect in the repeat runs, not every such curve was filed as active; further: nearly all actives have a fitted effect of over 40% in size; further: potency means the concentration at half of the fitted maximal effect)
Method in brief: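 Multiplexed viability counter screen in the PGC/ERR cell line: cells treated with DMSO-dissolved compounds for 17.5 hours at 37 C, then viability measured as CellTiter-Fluor fluorescence.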

[3] = biological target: Thyrotropin receptor (Homo sapiens) (UniProt P16473); assay: qHTS assay to identify small molecule agonists of the thyroid stimulating hormone receptor (TSHR) signaling pathway (AID 1224843; calls by dose curve; further: nearly all actives have a fitted effect of over 45% in size; further: potency means the concentration at half of the fitted maximal effect)
Method in brief: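 Agonist activity read as cAMP rise via d2/cryptate HTRF competition, 1 h room-temperature detection, in HEK293 cells expressing TSHR. Fifteen-point titrations, each run in triplicate, with a 30 min room-temperature incubation beforehand.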

[4] = qHTS assay to identify small molecule agonists of H2AX (AID 1224845; active means well fitted activation curve with a large enough effect in the signal ratio in the repeat runs, not every such curve was filed as active; the % refers to the signal ratio)
Method in brief: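 Phospho-H2AX Ser139 measured by HTRF (ex 320 nm; em 665 and 620 nm) after 24 hr antibody incubation. Compounds, 15 concentrations, 0.76% DMSO, were applied to CHO-K1 cells for 3hr at 37C before lysis.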

[5] = qHTS assay to identify small molecule agonists of the hypoxia (HIF-1) signaling pathway (AID 1224846; active means well fitted activation curve with a large enough effect in the signal ratio in the repeat runs, not every such curve was filed as active; the % refers to the signal ratio)
Method in brief: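 Compounds from the Tox21 10K library, dissolved in DMSO, are tested for induction of a hypoxia response element–controlled beta-lactamase reporter in ME-180 cells. Exposure lasts 17 hrs at 37C after a 5 hr settling period, followed by CCF4-AM FRET substrate.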

[6] = qHTS assay to identify small molecule agonists of H2AX - cell viability counter screen (AID 1224847; calls by dose curve; further: nearly all actives have a fitted effect of over 30% in size; further: potency means the concentration at half of the fitted maximal effect)
Method in brief: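 CHO-K1 wt, 1000 cells/well, o/n 37C; cpds 15 conc, 3 h 37C, 0.76% DMSO; CellTiter-Glo, 30 min RT, luminescence.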

[7] = qHTS RealTime-Glo MT Cell Viability Assay in HepG2 cells - 24 hour (AID 1224867); further: nearly all actives have a fitted effect of over 50% in size
Method in brief: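 HepG2 cells (600/well) were dispensed with RealTime-Glo reagents, incubated 5 h at 37 °C, then treated with compounds in DMSO for up to 40 h. Nonlytic NanoLuc luminescence reflecting viable cells was read at each stated time point.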

[8] = A CellTox Green Cytotoxicity Assay to monitor cytotoxicity in HEK293 cells - 0 hour (AID 1224869); further: nearly all actives have a fitted effect of over 50% in size
Method in brief: (§1)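 Cells (HEK293, 600/well) and dye reagent are dispensed together. After 5 h at 37 C, 23 nL compound is pinned in. Plates stay at 37 C for 40 h with fluorescence read at 0h, 8h, 16h, 24h, 32h and 40h.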

[9] = qHTS RealTime-Glo MT Cell Viability Assay in HepG2 cells - 40 hour (AID 1224870); further: nearly all actives have a fitted effect of over 50% in size; further: potency means the concentration at half of the fitted maximal effect
Method in brief: (§2)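 Real-time viability: cells seeded at 600 per well together with NanoLuc and cell-permeant prosubstrate, compounds added after 5 h incubation. Luminescence tracked at 0, 8, 16, 24, 32 and 40 h of exposure.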

[10] = A CellTox Green Cytotoxicity Assay to monitor cytotoxicity in HEK293 cells - 40 hour (AID 1224871); further: nearly all actives have a fitted effect of over 45% in size; further: potency means the concentration at half of the fitted maximal effect
Method in brief: as §1

[11] = qHTS RealTime-Glo MT Cell Viability Assay in HepG2 cells - 8 hour (AID 1224873); further: nearly all actives have a fitted effect of over 55% in size; further: potency means the concentration at half of the fitted maximal effect
Method in brief: as §2

[12] = qHTS assay to identify small molecule agonists of the hypoxia (HIF-1) signaling pathway - cell viability counter screen (AID 1224844; calls by dose curve; further: nearly all actives have a fitted effect of over 50% in size; further: potency means the concentration at half of the fitted maximal effect)
Method in brief: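 Cytotoxicity was measured in parallel with the HRE-driven beta-lactamase readout: after 17 hrs of compound exposure at 37C, HRE-bla ME-180 cells received CellTiter-Glo and luminescence was recorded 30 min later.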

[13] = qHTS RealTime-Glo MT Cell Viability Assay in HEK293 cells - 32 hour (AID 1224868); further: nearly all actives have a fitted effect of over 50% in size; further: potency means the concentration at half of the fitted maximal effect
Method in brief: (§3)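 HEK293 cells seeded with NanoLuc/prosubstrate reagent, rested 5 h at 37 C, then dosed and kept at 37 C up to 40 h. Nonlytic real-time luminescence from viable cells read at 0, 8, 16, 24, 32 and 40 h.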

[14] = qHTS RealTime-Glo MT Cell Viability Assay in HEK293 cells - 16 hour (AID 1224872); further: nearly all actives have a fitted effect of over 50% in size; further: potency means the concentration at half of the fitted maximal effect
Method in brief: as §3

[15] = qHTS assay to identify small molecule antagonists of the estrogen related receptor signaling pathway with the pleiotropic PPARgamma coactivator (PGC) from Tox21 10K library (AID 1224841; call rule not given here; further: potency means the concentration at half of the fitted maximal effect)
Method in brief: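 Steps: plate 2,000 PGC/ERR cells per well; incubate 6 h at 37 C with 5% CO2; transfer compounds from DMSO stocks by pin tool; incubate 18 h at 37 C; add One-Glo; measure luminescence 30 min later.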

[16] = qHTS assay to identify small molecule agonists of the estrogen related receptor signaling pathway with the pleiotropic PPARgamma coactivator (PGC) from Tox21 10K library (AID 1224842); further: nearly all actives have a fitted effect of over 15% in size
Method in brief: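 Luminescence from One-Glo (30 min, room temperature) measured after PGC/ERR cells had 18 h at 37 C with pinned compound (23 nL in DMSO). Cells had been seeded at 2,000 per well and pre-incubated 6 h.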

[17] = qHTS assay to identify small molecule antagonists of the estrogen related receptor (ERR) signaling pathway from Tox21 library (AID 1224848); further: nearly all actives have a fitted effect of over 50% in size; further: potency means the concentration at half of the fitted maximal effect
Method in brief: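 Luciferase luminescence (ONE-Glo, 30 min room temperature) was the read-out. Cells of the NTP-supplied ERR line, 2,000 per well, were given 6 h at 37 C before compound addition in DMSO and 18 h exposure at 37 C.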

[18] = qHTS assay to identify small molecule agonists of the estrogen related receptor (ERR) signaling pathway from Tox21 library (AID 1224849; calls by dose curve; further: nearly all actives have a fitted effect of over 15% in size); conditions: ERR reporter cell line, ONE-Glo luciferase, 18 h; at 92.4 µM (top of the series) unless noted
Method in brief: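 Cells carrying the ERR reporter were plated and allowed to settle for 6 h, exposed to library compounds for 18 h at 37 C, then lysed with ONE-Glo and luminescence measured.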

[19] = biological target: Nuclear receptor subfamily 1 group I member 3 (Homo sapiens) (UniProt Q14994); assay: qHTS assay to identify small molecule agonists of the constitutive androstane receptor (CAR) signaling pathway (AID 1224839); further: nearly all actives have a fitted effect of over 15% in size
Method in brief: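 Luminescence read-out (ONE-Glo, 30 min, room temperature) from double-stable HepG2-CYP2B6-hCAR cells exposed 24 h to 15-point compound series in presence of 0.75 uM PK11195 final.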

Sequence of Thyrotropin receptor (Homo sapiens) (P16473 whole entry, looked up): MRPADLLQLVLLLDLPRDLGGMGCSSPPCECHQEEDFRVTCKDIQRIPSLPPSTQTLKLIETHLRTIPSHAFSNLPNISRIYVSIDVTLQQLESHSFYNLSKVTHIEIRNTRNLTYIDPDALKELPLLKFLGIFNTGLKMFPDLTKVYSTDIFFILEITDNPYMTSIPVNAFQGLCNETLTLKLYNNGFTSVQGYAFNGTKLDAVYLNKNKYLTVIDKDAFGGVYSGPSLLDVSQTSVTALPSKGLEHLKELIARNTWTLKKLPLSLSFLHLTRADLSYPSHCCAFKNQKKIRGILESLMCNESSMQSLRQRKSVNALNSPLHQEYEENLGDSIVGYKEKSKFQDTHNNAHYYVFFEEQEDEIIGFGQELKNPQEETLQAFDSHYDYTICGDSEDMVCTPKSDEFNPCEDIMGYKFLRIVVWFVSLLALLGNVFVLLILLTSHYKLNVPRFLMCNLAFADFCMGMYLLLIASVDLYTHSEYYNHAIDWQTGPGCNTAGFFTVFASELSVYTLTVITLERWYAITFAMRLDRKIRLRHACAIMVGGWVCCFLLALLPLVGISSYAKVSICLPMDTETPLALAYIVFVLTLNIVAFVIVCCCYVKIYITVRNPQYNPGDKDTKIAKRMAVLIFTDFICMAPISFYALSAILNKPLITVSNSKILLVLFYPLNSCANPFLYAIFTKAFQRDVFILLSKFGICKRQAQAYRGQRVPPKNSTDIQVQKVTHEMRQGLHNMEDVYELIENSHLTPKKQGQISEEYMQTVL
Sequence of Nuclear receptor subfamily 1 group I member 3 (Homo sapiens) (Q14994 whole entry, looked up): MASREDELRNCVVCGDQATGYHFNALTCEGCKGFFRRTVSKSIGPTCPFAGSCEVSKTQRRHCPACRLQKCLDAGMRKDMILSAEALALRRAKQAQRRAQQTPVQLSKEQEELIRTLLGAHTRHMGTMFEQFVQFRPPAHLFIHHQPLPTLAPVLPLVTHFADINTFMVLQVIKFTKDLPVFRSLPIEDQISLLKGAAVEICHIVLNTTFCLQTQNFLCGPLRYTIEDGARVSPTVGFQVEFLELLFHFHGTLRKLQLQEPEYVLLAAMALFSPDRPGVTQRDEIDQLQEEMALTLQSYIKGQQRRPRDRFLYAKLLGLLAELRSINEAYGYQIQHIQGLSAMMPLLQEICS

Row | SMILES | Potency [1] | Potency [2] | Potency [3] | Potency [4] | Potency [5] | Potency [6] | Potency [7] | Potency [8] | Potency [9] | Potency [10] | Potency [11] | Potency [12] | Potency [13] | Potency [14] | Potency [15] | Potency [16] | Potency [17] | activity change, positive = activation [18] | Potency [19]
1 | CCN(CC)c1ccc(C=O)cc1 | inactive | inactive | inactive | inactive | inactive | inactive | inactive | inactive | inactive | inactive | inactive |  |  |  |  |  |  |  | 
2 | O=C(N[C@H](CO)[C@H](O)c1ccc([N+](=O)[O-])cc1)C(Cl)Cl | inactive | inactive |  |  |  | inactive | inactive | inactive | inactive | inactive | inactive | inactive |  |  |  |  |  |  | 
3 | CC(C)=NNC(N)=S |  | inactive |  |  | inactive | inactive |  | inactive | inactive | inactive | inactive | inactive | inactive | inactive |  |  |  |  | 
4 | O=c1[nH]cccc1O | inactive |  |  |  | inactive | inactive | inactive | inactive | inactive |  | inactive |  | inactive | inactive | inactive | inactive | 19.3 µM (active) | -37% | 
5 | O=C(CCCCCCCCc1cccnc1)N1CCC(C=C(c2ccccc2)c2ccccc2)CC1 |  |  |  |  |  | 50.5 µM (active) |  | inactive |  |  | 49 µM (active) | 13.8 µM (active) | 21.9 µM (active) | 21.9 µM (active) |  |  | 21.7 µM (active) | -69.2% | 
6 | Cc1c(Cl)c(=O)oc2cc(O)ccc12 | inactive |  | inactive |  |  |  | inactive | inactive | inactive |  | inactive |  | 43.6 µM (active) | 49 µM (active) |  |  |  |  | 
7 | c1ccc(C[P+](c2ccccc2)(c2ccccc2)c2ccccc2)cc1 |  |  |  | inactive |  | 101 µM (active) | inactive | inactive | inactive | 4.9 µM (active) | inactive | inactive | 1.55 µM (active) |  | 3.44 µM (active) | inactive | 1.72 µM (active) | -56.8% | inactive
8 | CCCCCCCCCCCCCCCCCCNC(=O)OC1CCN(C(=O)OC[C@H](COC(=O)N(Cc2cccc[n+]2CC)C(=O)c2ccccc2OC)OC)CC1 | inactive |  |  | inactive |  |  |  | inactive |  |  |  |  | 9.52 µM (active) | 21.3 µM (active) | 11.9 µM (active) |  | 10.6 µM (active) | -55.2% [at 42.5 µM] | 
9 | C=C(C)CCO |  | inactive | inactive |  | inactive |  |  | inactive | inactive | inactive | inactive | inactive | inactive | inactive |  |  |  |  | 
10 | Cc1ccc(Cl)c(N)c1Cl |  | inactive |  |  |  |  | inactive | inactive |  |  | inactive |  | inactive | inactive |  | inactive | inactive | -0.961% | inactive
11 | C/C(=C\c1ccc(C(=O)O)cc1)c1ccc2c(c1)C(C)(C)CCC2(C)C |  | inactive | inactive |  | inactive | inactive | inactive | inactive | inactive |  | inactive |  | inactive | inactive |  |  |  |  | 
12 | CO[Si](OC)(c1ccccc1)c1ccccc1 |  | inactive | inactive |  |  | inactive | inactive | inactive | inactive | inactive |  |  | inactive |  |  | inactive |  | -12.9% | 
13 | Cc1cc(C)c(O)c(C(C)(C)C)c1 | inactive |  |  | inactive | inactive |  | inactive | inactive | inactive | 34.7 µM (active) | inactive | inactive | inactive | inactive |  | inactive | inactive | 1.52% | 
14 | C[C@H]1O[C@@H](O[C@H]2CC[C@@]3(C)[C@H](CC[C@@H]4[C@@H]3C[C@@H](O)[C@]3(C)[C@@H](C5=CC(=O)OC5)CC[C@]43O)C2)C[C@H](O)[C@@H]1O[C@H]1C[C@H](O)[C@H](O[C@H]2C[C@H](O)[C@H](O[C@@H]3O[C@H](CO)[C@@H](O)[C@H](O)[C@H]3O)[C@@H](C)O2)[C@@H](C)O1 |  |  |  |  | inactive |  |  | inactive | inactive | inactive | inactive | 0.379 µM (active) | 0.239 µM (active) |  | 0.335 µM (active) |  | 0.376 µM (active) | -54.9% [at 42.5 µM] | 
15 | CN1CCN(c2ccccc2/C=C2\SCCN(c3ccc(Cl)c(Cl)c3)C2=O)CC1 | inactive | 48.6 µM (active) |  |  |  | 50.5 µM (active) |  | inactive | 21.9 µM (active) | 43.6 µM (active) | 49 µM (active) | 49 µM (active) | 12.3 µM (active) | 12.3 µM (active) |  |  | 24.3 µM (active) | -79.7% | 
16 | CC(C)(c1ccc(Oc2ccc(N)cc2)cc1)c1ccc(Oc2ccc(N)cc2)cc1 | inactive |  | 27.3 µM (active) |  |  | 80 µM (active) | inactive | inactive | inactive | inactive |  |  |  |  |  |  |  |  | 
17 | Cn1c(=O)[nH]c2ncn(C)c2c1=O |  | inactive | inactive | inactive |  | inactive | inactive | inactive | inactive | inactive | inactive | inactive | inactive | inactive |  |  |  |  | 
